In PubChem BioAssay one finds inhibition data, which are given here for 13 molecules.

Assay [1] concerns the target Nuclear receptor coactivator 3 (Homo sapiens) (UniProt Q9Y6Q9). Nature of the assay: SRC3 coactivator transcriptional activity inhibitors, confirmation, cell-based, luminescence, quadruplicate (AID 588792;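 active means mean inhibition over 43.08%, the solvent-only control mean plus 3 SD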;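 further: 0% = DMSO treated cells and 100% = gossypol at 36 µM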). The following applies: HEK293 GAL4-SRC3 luciferase reporter, at 3.6 µM, hits give high values. On the technique in general: Reporter assays use an easily measured gene product as a stand-in for the process of interest.

Assay [2] concerns transactivating tegument protein VP16 (Human herpesvirus 1), Gal4-VP16 luciferase reporter. Nature of the assay: VP16 transactivation inhibitors, counter-screen for SRC3 inhibitor project, cell-based, luminescence, high throughput (AID 588794). The settings on record: mammalian cells, VP16-driven luciferase reporter luminescence; at 3.6 µM; hits give high values. A general note: Counterscreens check selectivity or assay interference.

Structures are written as SMILES. A number with no mark means an inactive call. Calls of active or inactive are those of the source. Unless noted, no stated cut-off is given here; in the data, active means inhibition above about 30%; inactive means the rest.

Nuclear receptor coactivator 3 (Homo sapiens), sequence (Q9Y6Q9 whole entry, looked up, the tested form may be a part): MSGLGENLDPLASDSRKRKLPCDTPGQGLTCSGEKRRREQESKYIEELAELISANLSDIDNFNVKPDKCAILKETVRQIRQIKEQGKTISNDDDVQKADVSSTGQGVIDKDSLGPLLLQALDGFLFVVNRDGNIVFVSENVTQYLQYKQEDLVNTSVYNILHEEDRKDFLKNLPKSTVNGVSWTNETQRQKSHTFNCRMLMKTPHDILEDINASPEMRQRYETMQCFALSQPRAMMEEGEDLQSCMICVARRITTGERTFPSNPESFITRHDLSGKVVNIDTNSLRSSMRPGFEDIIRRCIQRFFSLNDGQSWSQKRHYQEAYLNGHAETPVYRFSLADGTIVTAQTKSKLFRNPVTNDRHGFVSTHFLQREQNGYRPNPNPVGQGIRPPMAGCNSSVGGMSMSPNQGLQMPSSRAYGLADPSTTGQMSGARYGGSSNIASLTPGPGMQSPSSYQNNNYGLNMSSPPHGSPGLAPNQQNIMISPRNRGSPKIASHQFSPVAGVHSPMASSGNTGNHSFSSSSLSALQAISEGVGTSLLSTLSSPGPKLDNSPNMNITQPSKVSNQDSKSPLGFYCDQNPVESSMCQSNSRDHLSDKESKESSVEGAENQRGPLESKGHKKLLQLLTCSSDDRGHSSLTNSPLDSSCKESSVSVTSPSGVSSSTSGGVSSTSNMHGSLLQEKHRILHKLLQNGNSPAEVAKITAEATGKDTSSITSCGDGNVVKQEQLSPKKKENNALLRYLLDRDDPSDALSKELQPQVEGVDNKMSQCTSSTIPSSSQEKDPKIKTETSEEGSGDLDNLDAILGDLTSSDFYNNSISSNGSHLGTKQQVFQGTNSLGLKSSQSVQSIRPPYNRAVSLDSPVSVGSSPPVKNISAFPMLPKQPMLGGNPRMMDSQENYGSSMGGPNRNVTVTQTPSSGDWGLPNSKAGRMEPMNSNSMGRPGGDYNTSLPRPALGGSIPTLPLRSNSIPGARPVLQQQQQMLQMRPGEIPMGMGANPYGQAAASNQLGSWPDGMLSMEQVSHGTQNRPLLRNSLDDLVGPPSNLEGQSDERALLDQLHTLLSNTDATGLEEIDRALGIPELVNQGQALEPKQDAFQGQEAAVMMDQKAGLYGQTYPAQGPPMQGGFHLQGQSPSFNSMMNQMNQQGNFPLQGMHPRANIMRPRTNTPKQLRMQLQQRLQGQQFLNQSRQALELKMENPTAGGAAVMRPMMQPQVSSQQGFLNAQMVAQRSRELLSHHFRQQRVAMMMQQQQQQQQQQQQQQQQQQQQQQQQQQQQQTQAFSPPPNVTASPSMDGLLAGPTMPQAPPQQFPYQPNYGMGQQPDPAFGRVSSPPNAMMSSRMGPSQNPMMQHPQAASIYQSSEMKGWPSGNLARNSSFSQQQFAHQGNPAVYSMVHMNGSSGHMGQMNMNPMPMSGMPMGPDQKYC

Take `Cc1ccccc1OCCNC(=O)c1ccccc1Sc1ccccc1C#N`: the inhibition – broadly, the change of the read-out against control, counted positive when it falls – in assay [1] was 6.19%; in assay [2], 1.44%.
For `Cn1nc(C(C)(C)C)cc1C(=O)NCc1ccc(N2CCCC2=O)cc1` the same measures were 10.7% and 38.8% (active).
Taken in the same sequence, the figures for `COn1c(C)c(C(C)=O)c2c3nonc3ccc21` were 22.5% and 33.5% (active).
Take `COc1ccc(O)c(-c2[nH]ncc2C(=O)c2ccccc2)c1`: the inhibition in assay [1] was 26.3%; in assay [2] it was 18.6%.
Consider `Cn1c(=O)n(C)c2cc(NS(=O)(=O)c3ccc(C(C)(C)C)cc3)ccc21`, for which the inhibition is 16.6% in assay [1] and 14.9% in assay [2].
For `CCc1c(C)nc2ncnn2c1NCCc1ccc(Cl)cc1` the same measures were 23.3% and 25.9%.
Regarding `C[C@H](NC(=O)Nc1ccccc1F)C(=O)O`, the inhibition was 5.66% in assay [1] and 3.39% in assay [2].
Turning to `Cc1cc(/C=C2\SC(=S)N(C)C2=O)c(C)n1-c1cccc(O)c1`, the inhibition is 51.6% (active) in assay [1] and 38% (active) in assay [2].
For the molecule `CCOC(=O)C(=O)NNc1ccc(C)cc1`, the values for the inhibition in assay [1] and in assay [2] were -7.17% and 4.76%, respectively.
On to `O=C1OCCC1Sc1nnc(-c2ccc(Cl)cc2Cl)o1` (stereo unspecified), for which the inhibition in assay [1] was 0.88%; in assay [2], 1.16%.
For `COc1ccc(C(=O)C2CCCN(Cc3cccn3-c3ccccn3)C2)c(C)c1` (stereo unspecified) the same measures were 26.1% and 9.76%.
Taken in the same sequence, the figures for `CC/C(C)=N/Nc1cccc([N+](=O)[O-])c1` were 2.68% and 18%.
With `COc1cc(C(F)(F)F)c(C(=O)N(C)Cc2cc(Cl)cc(Cl)c2)cn1`, the inhibition is -10.3% in assay [1] and -2.09% in assay [2].
